Out of some 1,300 compounds screened, about 30 (2%) were called active. Where a call stands in place of a potency, no number is given. Not shown: some 10% with an inconclusive outcome. The call rests on the fitted dose curve; in most records, active means well fitted inhibition curve with a large enough effect; inconclusive means small, poorly fitted or top-dose-only effect; inactive means flat fitted curve, though single readings scatter. For the sample, actives were picked, then their nearest neighbours and some compounds at random.
experiment: qHTS for antagonists of the Thyroid Stimulation Hormone Receptor: Hit Validation in HTRF Activity in a Luteinizing Hormone Receptor Cell Line; conditions: LHR-expressing cell line, cAMP HTRF, antagonist mode; series mostly up to 58 µM
Source text: The thyroid-stimulating hormone receptor (TSHR) is a member of the 7 trans-membrane-spanning receptor (7TMR) family of cell surface receptors. TSHR-mediated hyperthyroidism is important in thyroid pathology. The development of small molecule antagonists of TSHR may lead to therapeutic approaches for TSHR-mediated hyperthyroidism caused by constitutively activating mutations or stimulating auto-antibodies associated with Graves' disease. Graves' disease is the leading cause of hyperthyroidism and is caused by autoantibodies that stimulate TSHR (TsAbs) causing thyroid growth and unregulated overproduction of thyroid hormones and existing treatments have liabilities (agranulocytosis). In addition, TSHRs are known to be expressed in multiple extrathyroidal tissues including bone, brain, kidney, testis, fat and cells of the immune system but the role of the TSHR in these tissues is not clear. Therefore, TSHR antagonists/inverse agonists could be used as probes of extrathyroidal TSHR function. Finally, TSHR inverse agonists, which are a subclass of antagonists that inhibit agonist-independent (or basal or constitutive) TSHR signaling, could be used to inhibit TSH-independent signaling in patients with recurrent or metastatic thyroid cancer who are receiving thyroid hormone to suppress TSH.
In collaboration between scientist from the NCGC and the NIDDK, a miniaturized HTRF high-throughput screen was developed. It's a cell based assay, where an anti cAMP antibody contains a fluorescent cryptate tag (excitation 337 nm; emission 620 nm) and the acceptor is cAMP-d2 (excitation 620 nm; emission 665 nm). When antibody and cAMP-d2 interact and are excited by a 337 nm light, a FRET occurs resulting in emission at 665 nm. The assay is competition between cAMP-d2 and cAMP (from the cell lysate). The homogeneous protocol allows for one step dispense after stimulation that is automation friendly. In order to confirm specificity of the compounds to the TSHR, a confirmatory assay was conducted on a similar family member, the Luteinizing Hormone (LH) receptor, transfected into a HEK 293 cell line, using an orthogonal detection technology to measure cAMP stimulation: antibody-based Homogeneous Time Resolved Fluorescence (HTRF).
NIH Chemical Genomics Center [NCGC]
NIH Molecular Libraries Probe Centers Network [MLPCN]
Assay Provider: Marvin Gershengorn, NIDDK
Homogeneous Time Resolved Fluorescence (HTRF) cAMP Assay. HEK 293 cells stably transfected with a vector containing the LH receptor and maintained under hygromycin selection were obtained from the laboratory of Dr. Marvin Gershengorn. Compounds were assayed using a HTRF cAMP detection kit (Cisbio) on the LH receptor transfected cell line. Briefly, 750 cells were plated in 2.5 ul/well of complete media (DMEM containing 10 % FCS, and 100 uM RO 20-1724) in 1536 well solid bottom white plates and 23 nl/well compound in DMSO solution or controls was added. Following 30 minute incubation at room temperature, 2.5 ul/well of labeled d2 cAMP and 2.5 ul/well of anti-cAMP antibody (both diluted 1:20 in lysis buffer) were added to each well using a flying reagent dispenser (Aurora Discovery, San Diego) . Plates were measured using the Envision plate reader (PerkinElmer, Boston, MA) with excitation at 330 nm and emissions of 615 nm and 660 nm.
Potency means the concentration at half of the fitted maximal effect.

Row | SMILES | Potency
1 | CC(=O)NC1=C(Nc2ccc(N(C)C)cc2)C(=O)c2ccccc2C1=O | inactive
2 | O=C(CSc1nc2cc(Cl)c(Cl)cc2[nH]1)c1ccc2c(c1)OCO2 | inactive
3 | CC1Cc2ccccc2N1C(=O)COC(=O)/C=C/c1cccc(F)c1 (configuration not stated) | inactive
4 | CC(C)c1ccccc1OCCNC(=O)c1cccnc1 | inactive
5 | O=S(=O)(c1cc(C(F)(F)F)ccc1Cl)N1CCN(c2ncnc3ccccc23)CC1 | inactive
6 | CCC(=O)NC1=C(Cl)C(=O)C(NC(=O)CC)=C(Cl)C1=O | 30.1 µM (active)
7 | Nc1nc(SCc2ccccc2Cl)ns1 | inactive
8 | O=c1[nH]nc(Cc2ccc(-c3cccc(Cl)c3)o2)c2ccccc12 | inactive
9 | CCOC(=O)CCS(=O)(=O)c1nc(-c2ccccc2)cc(C(F)(F)F)n1 | inactive
10 | COC(=O)c1ccc(NC(=O)c2nc(S(=O)(=O)Cc3cccc(C)c3)ncc2Cl)cc1 | inactive
11 | CN(c1cccc(NC(=O)c2ccc(Cl)c(S(=O)(=O)Nc3ccccc3)c2)c1)S(C)(=O)=O | inactive
12 | O=C(NCCC1=CCCCC1)C(=O)NCC1OCCCN1S(=O)(=O)c1ccccc1 (configuration not stated) | inactive
13 | O=C(N1CCN=C1SCc1cccnc1)C12CC3CC(CC(C3)C1)C2 | inactive
14 | C/C(=N\Nc1cc(C)nc(-c2ccccc2O)n1)c1ccccc1 | inactive
15 | Cc1cc(-n2c(C)cc(C(=O)CSc3[nH]c(=O)cc(C(F)(F)F)c3C#N)c2C)no1 | inactive
16 | O=[N+]([O-])c1ccc(COc2cccc(CNc3ccc(F)cc3)c2)cc1 | inactive
17 | O=C(Nc1nc2c(s1)CCCC2)c1ccc2ncsc2c1 | inactive
18 | CCC1CCCCN1S(=O)(=O)c1ccc(NC(=O)c2nc(S(C)(=O)=O)ncc2Cl)cc1 (configuration not stated) | 30.1 µM (active)
19 | O=C(OCn1ncc(Cl)c(Cl)c1=O)c1cccc(C(F)(F)F)c1 | inactive
20 | CC1Cc2ccccc2N1C(=O)COC(=O)/C=C/c1ccc(F)cc1 (configuration not stated) | inactive
21 | COc1ccc(OC)c(NC(=O)CSc2ncnc3c2cnn3-c2ccccc2Cl)c1 | inactive
22 | Clc1ccc(CSc2nnc(CNc3cccc(Cl)c3)o2)cc1 | inactive
23 | COc1ccc(/C=N/NC(=O)c2ccoc2C)cc1COc1c(C)cccc1C | inactive
24 | N#C/C(=N\Nc1cccc([N+](=O)[O-])c1)C(=O)c1ccc(Br)cc1 | inactive
25 | COc1ccccc1-n1cnc2cc(NS(=O)(=O)c3ccc(Br)cc3)ccc21 | inactive
26 | Cc1c(Cl)sn(-c2ccc(Cl)cc2)c1=O | inactive

Row | SMILES | Potency
27 | CCCCn1c(-c2c(Cl)c(C)nn2C)n[nH]c1=S | inactive
28 | COc1ccc(Nc2ccc([N+](=O)[O-])c3nonc23)c(OC)c1 | inactive
29 | COc1cccc(NC(=O)Nc2nc(-c3ccc(OC)c(OC)c3)cs2)c1 | 13.5 µM (active)
30 | O=C(O)/C=C/c1ccc(S(=O)(=O)Nc2ccccc2C(=O)Nc2ccc(F)cc2)cc1 | inactive
31 | Cc1cccc(N2CCN(S(=O)(=O)c3ccc4c(c3)NC(=O)CS4)CC2)c1C | inactive
32 | CC(C)N(Cc1ccccc1)C(=O)COC(=O)c1cnc(Cl)c(Cl)c1 | inactive
33 | CC(C)Cc1nc2oc3c(Cl)ncnc3c2c2c1CCC2 | inactive
34 | CSc1nc(-c2ccc(Cl)cc2Cl)[nH]c(=O)c1C#N | inactive
35 | Cc1ccc(-c2nc3ccc(C(=O)O)cc3nc2-c2ccc(C)cc2)cc1 | inactive
36 | CC(=O)c1ccc(N(C(=O)CNC(=O)c2ccco2)C(C(=O)NC2CCCC2)c2ccncc2)cc1 (configuration not stated) | inactive
37 | CC1(C)CC2(CCCN3C(=O)CSC32)CCS1 (configuration not stated) | inactive
38 | COc1ccc(S(=O)(=O)Nc2ccc(C)cc2)cc1N(C)S(=O)(=O)c1ccc(Cl)cc1 | inactive
39 | CN(c1ccccc1)S(=O)(=O)c1ccc(NC(=O)c2nc(S(C)(=O)=O)ncc2Cl)cc1 | 30.1 µM (active)
40 | CC(C)c1nnc(NC(=O)c2nc(S(=O)(=O)Cc3ccccc3F)ncc2Cl)s1 | inactive
41 | Cc1c(C(=O)NCc2ccc3c(c2)OCO3)sc2nc(-c3ccccc3)cn12 | inactive
42 | O=C(COC(=O)c1cc(S(=O)(=O)N2CCOCC2)c(Cl)cc1Cl)c1ccc[nH]1 | inactive
43 | CCOC(=O)N1CCN(C(=O)c2ccc3c(c2)N=C(CC)c2cc(C)ccc2S3)CC1 | inactive
44 | Cc1cccc(N(C(=O)c2nsc(Cl)c2Cl)C(C(=O)NC2CCCC2)c2ccc(O)cc2)c1C (configuration not stated) | 12 µM (active)
45 | O=C(COc1ccc(Cl)cc1)Nc1ncc([N+](=O)[O-])s1 | inactive
46 | CCN(c1ccccc1)S(=O)(=O)c1ccc(NC(=O)c2nc(S(C)(=O)=O)ncc2Cl)cc1 | 33.8 µM (active)
47 | Cc1cc(OCc2cc(C(=O)N(C)C(C)c3ccccn3)no2)cc(C)c1Cl (configuration not stated) | inactive
48 | O=S(=O)(c1ccc(SCc2ccc(Cl)cc2)nc1)N1CCCC1 | inactive
49 | CCn1nc([N+](=O)[O-])c(C(C#N)c2nc3cc(C(F)(F)F)ccc3s2)c(Cl)c1=O (configuration not stated) | inactive
50 | O=C(COC(=O)c1ccccc1NS(=O)(=O)c1cccs1)NCC12CC3CC(CC(C3)C1)C2 | inactive
51 | COc1cccc(CN(C)C(=O)c2ccc(OCC(=O)Nc3cccc(C(F)(F)F)c3)c(OC)c2)c1 | inactive
52 | CC1CCN(c2ccccc2NC(=O)c2cc([N+](=O)[O-])ccc2N2CCOCC2)CC1 | inactive

Row | SMILES | Potency
53 | CCOc1ccccc1N1CCN(C(=O)CCCN2C(=O)c3cccc4cccc(c34)C2=O)CC1 | inactive
54 | CCOC(=O)c1sc(NC(=O)c2cc(-c3ccccc3)nc3ccccc23)c(C#N)c1C | inactive
55 | COc1cc(C(C(=O)NCc2ccccc2)N(C(=O)c2snc(C(N)=O)c2N)C2CCCC2)cc(OC)c1OC (configuration not stated) | inactive
56 | Cc1ccc(-c2cc(C(=O)Nc3ccncc3)c3ccccc3n2)cc1 | inactive
57 | COc1cc2cnc(-c3ccccc3)c(-c3ccc(C#N)cc3)c2cc1OC | inactive
58 | O=C(Nc1nc(-c2ccc(F)cc2)cs1)C1CCN(C(=O)c2ccc(F)cc2)CC1 | inactive
59 | COc1ccc(N2CCN(C(c3nnnn3CCc3ccccc3)C(C)C)CC2)cc1 (configuration not stated) | inactive
60 | COc1ccc(NS(=O)(=O)c2ccc3c(c2)Cc2ccccc2-3)cn1 | inactive
61 | CCCC(=NC(C)CC)C1=C(O)CC(c2ccccc2)CC1=O (configuration not stated) | inactive
62 | CCn1nc(C)cc1-c1nnc(Sc2ncc([N+](=O)[O-])s2)n1C | 37.9 µM (active)
63 | CC1=CC(=O)C(C(C)C)=C/C1=N/OS(=O)(=O)c1ccccc1 | 21.3 µM (active)
64 | CC(C)(C)C(=O)NC(NC(=S)Nc1sc2c(c1C#N)CCCC2)C(Cl)(Cl)Cl (configuration not stated) | inactive
65 | Cc1sc2ncnc(N3CCN(CCOc4ccc(Cl)cc4)CC3)c2c1C | inactive
66 | Nc1nc(SCC(=O)C23CC4CC(CC(C4)C2)C3)n[nH]1 | inactive
67 | CCN(CC)S(=O)(=O)c1ccc(Oc2ccc(S(=O)(=O)N(CC)CC)cc2)cc1 | inactive
68 | CCOc1cc(N2CCOCC2)c(OCC)cc1NC(=O)c1cccc(S(=O)(=O)N2CCOCC2)c1 | inactive
69 | CCc1ccc(-c2cc(C)no2)cc1S(=O)(=O)N1CCN(c2ccccn2)CC1 | inactive
70 | CC1CCN(S(=O)(=O)c2cccc(C(=O)N3CCN(c4ccc(F)cc4)CC3)c2)CC1 | inactive
71 | Cc1n[nH]c(C)c1S(=O)(=O)N1CCCC(C(=O)N2CCN(c3ccc(Cl)cc3)CC2)C1 (configuration not stated) | inactive
72 | N#C/C(=N\Nc1ccc(Cl)c(Cl)c1)C(=O)C1CC1 | inactive
73 | Cn1c2c(c(=O)[nH]c1=O)C(c1ccc(O)cc1)C1=C(N2)c2ccccc2C1=O (configuration not stated) | inactive
74 | Cc1nc(NCCc2ccccc2)c(C#N)c(C)c1[N+](=O)[O-] | inactive
75 | O=C(COC(=O)c1ccccc1C(=O)c1ccc(Cl)c([N+](=O)[O-])c1)NC1CCCCCC1 | inactive
76 | COc1ccc(-c2csc(NC(=O)c3ccccc3NS(=O)(=O)c3ccc(F)c(F)c3)n2)cc1 | inactive
77 | O=C(NC1CCCCC1)C(c1cccs1)N(Cc1cccs1)C(=O)c1cccs1 (configuration not stated) | inactive
78 | CCCc1nnc(NC(=O)c2nc(S(=O)(=O)Cc3ccc(C)cc3)ncc2Cl)s1 | inactive

Row | SMILES | Potency
79 | Cc1ccc(NS(=O)(=O)c2cc(C(=O)Nc3cccc([N+](=O)[O-])c3)ccc2C)cc1 | inactive
80 | CC1=NN(C(N)=S)C(=O)C1N=Nc1c(Br)cc(Br)cc1Br (configuration not stated) | inactive
81 | Cc1csc(NC(=O)c2cc3c(C)nn(Cc4ccccc4Cl)c3s2)n1 | inactive
82 | Cc1ccc2cccc(Oc3ncnc4scc(-c5ccccc5)c34)c2n1 | inactive
83 | COc1cc(/C=C(\C#N)c2ccccn2)ccc1OCc1ccc(Cl)cc1 | inactive
84 | COc1ccc(-c2nc(CS(=O)CC(=O)NCc3ccccc3)c(C)o2)cc1OC (configuration not stated) | inactive
85 | Clc1ccc(CCNc2ncnc3nc[nH]c23)cc1 | inactive
86 | CC1=NN(C(N)=S)C(=O)C1N=Nc1ccc(Cl)cc1Cl (configuration not stated) | inactive
87 | c1ccc2c(Cn3nnc4ccccc43)cccc2c1 | inactive
88 | CCOC(=O)CCCCCC(=O)Nc1ccc2c(c1)CC(=O)N([C@H](C)CO)C[C@@H](C)[C@H](CN(C)Cc1ccc3c(c1)OCO3)O2 | inactive
89 | Cc1ccc(C)c(N2CCN(C(=O)C(Cc3ccccc3)n3cccc3)CC2)c1 (configuration not stated) | inactive
90 | O=C1S/C(=C\c2ccc(O)c([N+](=O)[O-])c2)C(=O)N1c1ccccc1Cl | inactive
91 | O=C(OCn1ncc(Cl)c(Cl)c1=O)c1ccccc1Cl | inactive
92 | COc1ccccc1NS(=O)(=O)c1cccc(NC(=O)c2ccc3ccccc3n2)c1 | inactive
93 | O=C1CCCN1c1ccc(S(=O)(=O)Oc2ccc(Cl)cc2)cc1[N+](=O)[O-] | inactive
94 | COc1ccc(-n2ncc3c(N(C)C4CCCCC4)ncnc32)cc1 | inactive
95 | O=C1C(SCCO)=C(SCCO)C(=O)c2ccccc21 | 26.9 µM (active)
96 | COc1cccc(N2CCN(c3ncnc4c3cnn4-c3ccc(C)cc3C)CC2)c1 | 33.8 µM (active)
97 | Cc1ccc(-n2c(Cl)c(Cl)nc(Cl)c2=O)cc1 | 37.9 µM (active)
98 | O=C(Nc1ccc(Oc2ccc(Cl)cc2)c(Cl)c1)c1cc(I)cc(I)c1O | inactive
99 | COc1cc(NC(=O)Cn2nc(C(F)(F)F)c(Br)c2C)cc([N+](=O)[O-])c1 | inactive
100 | CC1=C/C(=N\OS(=O)(=O)c2ccccc2)C(C)=CC1=O | 30.1 µM (active)
101 | Cc1ccc(C)c(N2CCN(C(=O)CCS(=O)(=O)c3ccc4c(c3)CCN4C(=O)C3CC3)CC2)c1 | inactive
102 | CSc1nnc(C(C)(C)C)c(=O)n1/N=C/c1c(O)ccc2ccccc12 | inactive
